Pf gametocyte = P. falciparum stage V gametocyte viability inhibition; AID 743093; inhibition, % at 10.9 µM; P. falciparum stage V gametocytes, ATP luminescence, 24 h; 150,000 tested, 0.065% active;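 active = inhibition above the mean plus 3 SD of compounds within the control limits, set per campaign, cut at about 38% in these data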;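 also: 0% = DMSO wells and 100% = medium only without gametocytes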
Bim-Mcl-1 = human Bim-Mcl-1 interaction inhibition | 190,000 tested, 0.1% active | AID 1009 | inhibition, % at 10 µM | Bead-based flow cytometry, Bim peptide-Mcl-1 binding; in the data active = inhibition above about 40%;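 also: 0% = no compound tracer wells and 100% = peptide blocker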
14-3-3 Bad inh = disrupts binding of bovine 14-3-3 zeta to phospho-Bad peptide | P63103 | TR-FRET 14-3-3zeta/Dy647-pBad peptide displacement, 1 h | inhibition, % at 21.7 µM | 220,000 tested, 0.71% active | AID 781;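 active = inhibition above about 70%, limit read from the data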;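 also: 0% = full 14-3-3 plus peptide FRET controls and 100% = background without 14-3-3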
eIF4E-4G inh = eIF4E/eIF4G interaction inhibition in translation initiation | P63073+Q04637 | TR-FRET eIF4E-eIF4GI(517-606) binding, 2 h | inhibition, % at 21.7 µM | 220,000 tested, 0.37% active;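 active = inhibition above about 30%, limit read from the data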;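 also: 0% = full FRET control wells and 100% = background wells lacking eIF4GI fragment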
Mcl1-Noxa inh = disrupts binding of human Mcl-1 to Noxa peptide | Q07820 | TR-FRET Mcl-1/Noxa peptide binding, 2 h | inhibition, % at 21.7 µM | 220,000 tested, 1.5% active;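 active = compounds that cut the protein-peptide binding signal by more than 50% relative to plate controls in a single-dose test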;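 also: His-tagged Mcl-1 with rhodamine Noxa BH3 peptide and terbium anti-His antibody; 0% = Mcl-1 plus Noxa peptide wells and 100% = peptide-only wells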
Mcl1 Bid PPI = Mcl-1/Bid interaction inhibition. 220,000 tested, 0.97% active. Q07820. TR-FRET Mcl-1/Bid-Dy647 peptide binding, 1536-well. inhibition, % at 21.7 µM;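 active = compounds that cut the binding signal by more than half at the single screening dose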;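 also: His-tagged Mcl-1 with europium anti-His antibody binding Bid BH3 peptide; 0% = Mcl-1 plus peptide wells and 100% = peptide-only wells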
* = called active by the depositor; [ ] = another dose, or the depositor's remark. This is a sample that favours compounds with a hit; in the whole collection about 2.7% have one here.

Results for O=C(COc1ccccc1C(=O)NCC1CCCO1)Nc1ccc(Br)cc1 (configuration not stated) ?
Pf gametocyte: 10; Bim-Mcl-1: -2; 14-3-3 Bad inh: 9; eIF4E-4G inh: -4; Mcl1-Noxa inh: -1; Mcl1 Bid PPI: 2

How did Cc1snc(SCC(=O)c2ccc([N+](=O)[O-])cc2)c1C#N do in these assays?
Pf gametocyte: 6; Bim-Mcl-1: -6; 14-3-3 Bad inh: 2; eIF4E-4G inh: 8; Mcl1-Noxa inh: 66*; Mcl1 Bid PPI: -34

How did CC(=O)Nc1ccc(-n2nnnc2SCC(=O)NCc2cccs2)cc1 do in these assays?
Pf gametocyte: 8; Bim-Mcl-1: 1; 14-3-3 Bad inh: -8; eIF4E-4G inh: 0; Mcl1-Noxa inh: -5; Mcl1 Bid PPI: -34

Results for COc1ccc(/C=N/NC(=O)C(=O)/C=C2\NC3(CCCC3)Cc3ccccc32)cc1 ?
Bim-Mcl-1: -4; 14-3-3 Bad inh: -4; eIF4E-4G inh: -1; Mcl1-Noxa inh: 16; Mcl1 Bid PPI: -29

Results for COc1ccc(NC(=O)Nc2nnc(CC(=O)NCc3ccccc3)s2)cc1 ?
Pf gametocyte: -9; Bim-Mcl-1: 0; 14-3-3 Bad inh: -10; eIF4E-4G inh: -1; Mcl1-Noxa inh: 1; Mcl1 Bid PPI: 91*

Results for COc1ccc(-c2cc(C(=O)OCC(=O)c3c(N)n(C)c(=O)n(C)c3=O)c3ccccc3n2)cc1 ?
Bim-Mcl-1: 4; 14-3-3 Bad inh: -9; eIF4E-4G inh: -1; Mcl1-Noxa inh: -2; Mcl1 Bid PPI: -58

How did CCS(=O)(=O)N1CCCC(C(=O)NCc2cccc(OC)c2)C1 (configuration not stated) do in these assays?
Bim-Mcl-1: 1; 14-3-3 Bad inh: 7; eIF4E-4G inh: 0; Mcl1-Noxa inh: 3; Mcl1 Bid PPI: -6

What do the screens show for `O=C(CSc1ncn[nH]1)Nc1ccc(S(=O)(=O)N2CCCC2)cc1`?
Pf gametocyte: 24; Bim-Mcl-1: 2; 14-3-3 Bad inh: -7; eIF4E-4G inh: -2; Mcl1-Noxa inh: -10; Mcl1 Bid PPI: 4

What do the screens show for `COc1ccc(C2=CSC3=NCCN23)cc1F`?
Pf gametocyte: 25; Bim-Mcl-1: -2; 14-3-3 Bad inh: 0; eIF4E-4G inh: 38*[fluorescence artefact?]; Mcl1-Noxa inh: 16; Mcl1 Bid PPI: -49

What do the screens show for `CCN(Cc1ccncc1)C(=O)CC1C(=O)NCCN1Cc1ccc(F)c(F)c1` (configuration not stated)?
Pf gametocyte: 10; Bim-Mcl-1: -1; 14-3-3 Bad inh: -16; eIF4E-4G inh: -3; Mcl1-Noxa inh: 15; Mcl1 Bid PPI: -20

What do the screens show for `O=C(Nc1ccccc1C(=O)O)c1ccc(CN2C(=O)c3ccccc3C2=O)cc1`?
Pf gametocyte: -16

What do the screens show for `CC(Sc1nc(N)cc(=O)[nH]1)C(=O)Nc1cccc(Cl)c1` (configuration not stated)?
Pf gametocyte: 6; Bim-Mcl-1: -4; 14-3-3 Bad inh: -7; eIF4E-4G inh: 3; Mcl1-Noxa inh: 8; Mcl1 Bid PPI: -23

Results for CN1C(=O)C(O)(C2COC(C)(C)CC2=O)c2ccccc21 (configuration not stated) ?
Pf gametocyte: -21; Bim-Mcl-1: -1; 14-3-3 Bad inh: -12; eIF4E-4G inh: 3; Mcl1-Noxa inh: 6; Mcl1 Bid PPI: -43

What do the screens show for `O=C(CSc1ccccn1)Nc1ccc2c(c1)C(=O)c1ccccc1C2=O`?
Bim-Mcl-1: 0; 14-3-3 Bad inh: 45; eIF4E-4G inh: 15; Mcl1-Noxa inh: 72*; Mcl1 Bid PPI: 77*

Results for c1coc(C2Nc3cccc4cccc(c34)N2)c1 ?
Bim-Mcl-1: 15; 14-3-3 Bad inh: -14; eIF4E-4G inh: 17; Mcl1-Noxa inh: 76*; Mcl1 Bid PPI: -21

How did O=C(c1cccnc1)N1CCN(Cc2ccc3c(c2)OCO3)CC1 do in these assays?
Bim-Mcl-1: -2; 14-3-3 Bad inh: 76*; eIF4E-4G inh: -2; Mcl1-Noxa inh: 11; Mcl1 Bid PPI: 61*

What do the screens show for `COc1ccc(C2c3cc(OC)c(OC)cc3CCN2S(C)(=O)=O)cc1OC` (configuration not stated)?
Pf gametocyte: -5; Bim-Mcl-1: 0; 14-3-3 Bad inh: 1; eIF4E-4G inh: 42*; Mcl1-Noxa inh: 1; Mcl1 Bid PPI: -6

Screens as filed in PubChem BioAssay.
